Bioassay records: PubChem BioAssay, National Center for Advancing Translational Sciences (NCATS)
The sample as a whole holds a higher share of hits than the screen did.
Methyltransferases = Primary Screen for Target Class Profiling of Small Molecule Inhibitors of Methyltransferases; hit rate 3.9% among 25,000; calls only at 40 µM; purified enzyme, MTase-Glo SAH luminescence; hits give low values; call rule not given here
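Each enzyme was assayed with SAM and its substrate. SAH formation detected by MTase-Glo luminescence; single-point 40 uM screen[…].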
MTase-Glo ctr = counter-screen for methyltransferase inhibitors: coupling enzymes without methyltransferase | shares compounds with Methyltransferases | MTase-Glo coupled enzymes, SAH conversion luminescence, no MTase | Potency, µM (titrated, usually from 57.3 µM), for inactives: top-dose activity change, negative = inhibition, usual class: inhibitors | hit rate 6% among 180; active means well fitted inhibition curve with a large enough effect; inconclusive means small, poorly fitted or top-dose-only effect; further: potency means the concentration at half of the fitted maximal effect
* marks the source's active call; other numbers are inactive results; i = inactive; ? = inconclusive; + = active, no number; [ ] = dose if it differs, or a comment. On the % scale 0 is the no-effect control and ±100 the full control effect.

SMILES	Methyltransferases	others
Cc1ccc(NC(=O)N2CCc3c(c4ccccc4n3CC3CC3)C2)cc1	+	MTase-Glo ctr=5%
COc1ccccc1-c1[nH]nc2ncc(C(=O)NCC3CC3)nc12	+	MTase-Glo ctr=1%[85.7 µM]
CC[C@H](C)/C=C(C)/C=C/C1=CC2=C(Cl)C(=O)[C@](C)(O)[C@H](OC(C)=O)[C@H]2CO1	i
C=C1CCC2C(C)(C)CCC[C@]2(C)[C@H]1C/C=C(\CO)C(=O)C(=O)O (some centres undefined)	i
COc1ccc(CN2C[C@@H](CO)[C@H](c3ccncc3)C2)c(OC)c1	+	MTase-Glo ctr=4%
O=S(=O)(NC1CCCc2ccccc21)c1ccc2[nH]c3c(c2c1)CCCC3 (centres undefined)	i
O=C(Nc1ccc(F)cc1)N[C@H]1[C@H](O)[C@@H](N2CCOCC2)[C@@H]2OC[C@H]1O2	i
CC1(C(=O)NC2CCCCCCC2)Cc2ccccc2C(=O)N1CC1CCCO1 (centres undefined)	i
COc1cc(-c2cc(-c3cccc(O)c3)cnc2N)cc(OC)c1OC	i
COc1ccc(N2CCN(S(=O)(=O)c3ccc4[nH]c(=O)[nH]c4c3)CC2)cc1	i
COCCNc1cc(-c2noc([C@@H]3CCCN3CC(C)C)n2)ccn1	+	MTase-Glo ctr=-3%[85.7 µM]
O=C(CC1CCCC1)N1CCC(Nc2cccnc2)C1 (centres undefined)	+	MTase-Glo ctr=-6%
COc1ccc(Cn2c(=O)c3ccccc3n3c(-c4ccc(Br)cc4)nnc23)cc1	i
C/C=C/[C@@H]1C=C[C@@H]2C[C@H](C)CC[C@H]2[C@]1(C)/C(O)=C1/C(=O)[C@@H](CO)N(C)C1=O	i
CNC(=O)[C@@H]1C[C@H](n2cc(CNS(=O)(=O)c3cc(C)ccc3F)nn2)CN1	i
COC(=O)c1ccc(OC)cc1O[C@@H]1O[C@H](CO[C@@H]2OC[C@@H](O)[C@H](O)[C@H]2O)[C@@H](O)[C@H](O)[C@H]1O	i
CCOC(=O)C1CCCN(c2nc3c(S(=O)(=O)c4ccc(C)c(C)c4)nnn3c3ccccc23)C1 (centres undefined)	i
O=C(Cn1nc2n(Cc3ccccc3)c(=O)c3ccccc3n2c1=O)Nc1cccc(F)c1	i
Cn1ncnc1[C@@H]1c2n[nH]c(=O)c3cc(F)cc(c23)N[C@H]1c1ccc(F)cc1	i
CN1C(=O)c2cc(C(=O)NCc3cccc(Cl)c3)nn2CC1(C)C(=O)NC1CCCCCC1 (centres undefined)	i
CC1(C)CC2C(C1)C1(C)CCC13OC3(CO)C2O (centres undefined)	i
NC(=O)c1ccccc1	i
O=C(c1ccc(C2CCCNC2)cc1)N1CCN(c2ccncc2)CC1 (centres undefined)	+	MTase-Glo ctr=-3%
COc1ccc2cc3n(c2c1)CC(C)(C(=O)NC1CCCCCC1)N(CC1CCCO1)C3=O (centres undefined)	i
Cc1ccc(NC(=O)N2CCN(c3nnnn3-c3ccccc3)CC2)cc1	i
SMILES	Methyltransferases	others
O=C1N[C@@H]2CCN(C(=O)c3ccc(-c4ccccc4)cc3)[C@@H]2C(=O)N1Cc1ccccc1	i
COC(=O)c1ccc([C@H]2Nc3ccc(S(=O)(=O)Nc4ccc(C)c(C)c4)cc3[C@H]3C=CC[C@H]32)cc1	i
COC(=O)C1=CO[C@@H](O[C@@H]2O[C@H](CO[C@@H]3O[C@H](COC(=O)/C=C/c4ccc(O)cc4)[C@@H](O)[C@H](O)[C@H]3O)[C@@H](O)[C@H](O)[C@H]2O)[C@@H]2C(CO)=CC[C@H]12	i
CC(=O)N1CC2(CCCN2Cc2cccc(C(N)=O)c2)Cc2ccccc21 (centres undefined)	i
CCOC(=O)c1c(C)c2n(c1C)CC(C)(C(=O)NC1CCCCCC1)N(Cc1ccc(Cl)cc1)C2=O (centres undefined)	i
C=C1C(=O)OC2/C=C(\COC(C)=O)CC/C=C(\C=O)CC(OC(=O)CC(C)C)C12 (centres undefined)	i
CCOC(=O)c1cnc2ccc(Br)cc2c1Nc1cccc(C(C)=O)c1	i
COC(=O)c1cc2n(n1)CC(C)(C(=O)NC1CCCCCC1)N(Cc1ccccc1Cl)C2=O (centres undefined)	i
CNC(=O)[C@H]1O[C@@H](n2cnc3c(NCc4ccc(N)c(I)c4)ncnc32)[C@H](O)[C@@H]1O	i
Cc1cnc(CCNC(=O)Nc2ccc3c(c2)OCCO3)n1C1CCC1	+	MTase-Glo ctr=-4%
CN(C)c1ccc(CN2C(=O)c3ccc(-c4ccco4)n3CC2(C)C(=O)NCc2ccc(Cl)cc2)cc1 (centres undefined)	i
CC(C)CNC(=O)c1ccc2c(=O)n(Cc3ccccc3)c3nn(Cc4ccc(F)cc4)c(=O)n3c2c1	i
Clc1ncoc1-c1c[nH]c2ccccc12	i
CC1(C(=O)NC2CCCCC2)Cn2c(ccc2-c2ccccc2)C(=O)N1Cc1ccc2c(c1)OCO2 (centres undefined)	i
Nc1nc(NCc2ccc(Cl)cc2Cl)cc(C2CC(O)C2)n1 (centres undefined)	+	MTase-Glo ctr=-3%
CC(=O)NC1CCN(Cc2cn(-c3ccc(C)cc3)nc2-c2cccc(C)c2)C1 (centres undefined)	i
COC(=O)c1ncn2c1C(=O)N(CCc1cccs1)C(C)(C(=O)NC1CCCCC1)C2 (centres undefined)	i
Cc1cnccc1NCCn1ccnc1-c1cc2n(n1)CCCNC2	+	MTase-Glo ctr=-2%
CCOc1ccccc1C(=O)NC1CCN(c2cc(C)cc(C)c2)C1=O (centres undefined)	i
